The record followed here is ChEMBL document CHEMBL1961873, “Compounds: GSK PKIS; Assays: Nanosyn kinase panel” (2012).

The term inhibition denotes the relative decrease from the control value, in per cent.

Assay [1] concerns the target Sphingosine kinase 1 (Homo sapiens) (UniProt Q9NYA1). To be noted: at 1 µM.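 Further: mean SPHK1 inhibition value reported from the GSK PKIS kinase panel screen.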
Assay [2] deals with T1, Sphingosine kinase 2 (Homo sapiens) (UniProt Q9NRA0).
T1 sequence (whole entry): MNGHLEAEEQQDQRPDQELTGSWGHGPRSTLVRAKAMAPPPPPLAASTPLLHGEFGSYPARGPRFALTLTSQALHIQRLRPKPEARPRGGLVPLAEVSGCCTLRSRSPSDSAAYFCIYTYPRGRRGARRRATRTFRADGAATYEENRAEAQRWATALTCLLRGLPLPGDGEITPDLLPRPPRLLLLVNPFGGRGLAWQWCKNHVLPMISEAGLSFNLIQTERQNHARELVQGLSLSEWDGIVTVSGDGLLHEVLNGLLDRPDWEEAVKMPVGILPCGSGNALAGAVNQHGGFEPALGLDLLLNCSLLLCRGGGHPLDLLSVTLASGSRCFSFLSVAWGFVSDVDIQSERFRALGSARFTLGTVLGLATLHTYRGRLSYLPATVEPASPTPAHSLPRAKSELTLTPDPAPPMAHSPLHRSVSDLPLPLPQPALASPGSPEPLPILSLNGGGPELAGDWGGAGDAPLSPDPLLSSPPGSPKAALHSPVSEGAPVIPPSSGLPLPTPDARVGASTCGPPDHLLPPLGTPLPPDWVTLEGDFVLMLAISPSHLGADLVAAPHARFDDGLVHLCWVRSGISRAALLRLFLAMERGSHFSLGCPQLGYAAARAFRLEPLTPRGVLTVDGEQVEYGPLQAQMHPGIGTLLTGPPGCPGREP
To be noted: at 0.1 µM.

Assay [3] addresses T1, Sphingosine kinase 2 (Homo sapiens). To be noted: at 1 µM.
For assay [4], the target named is Casein kinase II subunit alpha (Homo sapiens) (UniProt P68400). To be noted: at 0.1 µM.
Assay [5] shares this target. To be noted: at 1 µM.
The target of assay [6] is T2, Inhibitor of nuclear factor kappa-B kinase subunit alpha (Homo sapiens) (UniProt O15111).
T2 sequence (whole entry): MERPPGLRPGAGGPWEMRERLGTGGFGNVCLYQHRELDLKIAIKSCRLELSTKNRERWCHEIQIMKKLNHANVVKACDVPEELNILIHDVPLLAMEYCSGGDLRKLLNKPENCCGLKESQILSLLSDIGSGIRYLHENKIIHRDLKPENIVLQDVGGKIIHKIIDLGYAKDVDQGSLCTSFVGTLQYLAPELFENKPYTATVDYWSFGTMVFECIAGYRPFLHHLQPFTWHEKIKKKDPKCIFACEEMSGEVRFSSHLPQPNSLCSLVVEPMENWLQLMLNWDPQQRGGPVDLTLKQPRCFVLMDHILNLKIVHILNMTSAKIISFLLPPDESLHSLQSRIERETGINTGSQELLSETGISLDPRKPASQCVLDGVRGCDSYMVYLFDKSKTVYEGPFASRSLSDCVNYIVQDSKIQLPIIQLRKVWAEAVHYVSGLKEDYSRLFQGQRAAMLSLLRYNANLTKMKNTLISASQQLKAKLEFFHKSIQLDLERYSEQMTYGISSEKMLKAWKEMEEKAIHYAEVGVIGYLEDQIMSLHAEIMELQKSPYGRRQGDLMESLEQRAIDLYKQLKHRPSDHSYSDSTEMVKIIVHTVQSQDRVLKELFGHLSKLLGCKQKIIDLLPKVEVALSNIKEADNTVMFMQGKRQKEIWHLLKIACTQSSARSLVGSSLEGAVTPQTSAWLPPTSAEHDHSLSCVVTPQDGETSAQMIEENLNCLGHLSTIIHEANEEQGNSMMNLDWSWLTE
The settings on record: at 0.1 µM.

In assay [7] the target is T2, Inhibitor of nuclear factor kappa-B kinase subunit alpha (Homo sapiens). The settings on record: at 1 µM.
Assay [8] addresses T3, Inhibitor of nuclear factor kappa-B kinase subunit beta (Homo sapiens) (UniProt O14920).
T3 sequence (whole entry): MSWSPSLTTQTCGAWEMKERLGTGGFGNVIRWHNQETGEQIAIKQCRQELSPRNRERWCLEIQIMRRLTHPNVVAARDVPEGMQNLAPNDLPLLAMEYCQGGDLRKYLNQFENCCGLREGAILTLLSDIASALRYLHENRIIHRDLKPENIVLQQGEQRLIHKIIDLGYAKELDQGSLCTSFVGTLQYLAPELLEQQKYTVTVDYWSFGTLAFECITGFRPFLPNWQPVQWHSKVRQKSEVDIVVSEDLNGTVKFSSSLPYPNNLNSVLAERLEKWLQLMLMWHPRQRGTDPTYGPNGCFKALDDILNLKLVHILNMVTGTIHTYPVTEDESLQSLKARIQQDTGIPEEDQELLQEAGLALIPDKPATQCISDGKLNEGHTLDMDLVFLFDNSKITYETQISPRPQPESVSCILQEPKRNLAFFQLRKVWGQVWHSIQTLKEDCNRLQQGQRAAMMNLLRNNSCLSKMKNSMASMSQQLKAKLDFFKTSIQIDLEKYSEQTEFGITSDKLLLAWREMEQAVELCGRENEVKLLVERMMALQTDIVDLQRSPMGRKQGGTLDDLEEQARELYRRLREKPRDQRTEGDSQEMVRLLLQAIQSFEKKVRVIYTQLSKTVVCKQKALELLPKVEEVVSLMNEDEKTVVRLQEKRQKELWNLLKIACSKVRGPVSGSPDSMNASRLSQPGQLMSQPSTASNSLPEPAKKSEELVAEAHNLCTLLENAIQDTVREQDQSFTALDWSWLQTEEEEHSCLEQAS
The settings on record: at 0.1 µM.

In assay [9] the target is T3, Inhibitor of nuclear factor kappa-B kinase subunit beta (Homo sapiens). To be noted: at 1 µM.
Assay [10] deals with T4, Inhibitor of nuclear factor kappa-B kinase subunit epsilon (Homo sapiens) (UniProt Q14164).
T4 sequence (whole entry): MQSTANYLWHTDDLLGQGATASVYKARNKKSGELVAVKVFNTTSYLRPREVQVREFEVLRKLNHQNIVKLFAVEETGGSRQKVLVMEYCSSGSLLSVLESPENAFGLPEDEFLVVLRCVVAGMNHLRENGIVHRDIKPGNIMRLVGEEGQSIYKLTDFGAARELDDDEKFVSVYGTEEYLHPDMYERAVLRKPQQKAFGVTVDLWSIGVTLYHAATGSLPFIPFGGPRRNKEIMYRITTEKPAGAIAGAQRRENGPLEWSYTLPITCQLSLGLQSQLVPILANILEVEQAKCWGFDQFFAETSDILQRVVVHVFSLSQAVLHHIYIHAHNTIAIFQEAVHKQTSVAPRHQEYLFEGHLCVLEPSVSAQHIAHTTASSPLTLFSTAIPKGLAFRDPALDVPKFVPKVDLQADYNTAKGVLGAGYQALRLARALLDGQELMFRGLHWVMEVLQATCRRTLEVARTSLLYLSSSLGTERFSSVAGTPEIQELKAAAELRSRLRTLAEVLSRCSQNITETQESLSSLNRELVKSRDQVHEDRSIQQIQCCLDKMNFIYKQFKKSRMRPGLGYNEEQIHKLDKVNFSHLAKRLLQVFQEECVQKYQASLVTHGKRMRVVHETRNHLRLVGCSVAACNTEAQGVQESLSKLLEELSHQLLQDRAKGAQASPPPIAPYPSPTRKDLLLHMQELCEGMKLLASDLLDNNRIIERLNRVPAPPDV
To be noted: at 0.1 µM.

In assay [11] the target is T4, Inhibitor of nuclear factor kappa-B kinase subunit epsilon (Homo sapiens). To be noted: at 1 µM.
For assay [12], the target named is T5, Serine/threonine-protein kinase Nek1 (Homo sapiens) (UniProt Q96PY6).
T5 sequence (whole entry): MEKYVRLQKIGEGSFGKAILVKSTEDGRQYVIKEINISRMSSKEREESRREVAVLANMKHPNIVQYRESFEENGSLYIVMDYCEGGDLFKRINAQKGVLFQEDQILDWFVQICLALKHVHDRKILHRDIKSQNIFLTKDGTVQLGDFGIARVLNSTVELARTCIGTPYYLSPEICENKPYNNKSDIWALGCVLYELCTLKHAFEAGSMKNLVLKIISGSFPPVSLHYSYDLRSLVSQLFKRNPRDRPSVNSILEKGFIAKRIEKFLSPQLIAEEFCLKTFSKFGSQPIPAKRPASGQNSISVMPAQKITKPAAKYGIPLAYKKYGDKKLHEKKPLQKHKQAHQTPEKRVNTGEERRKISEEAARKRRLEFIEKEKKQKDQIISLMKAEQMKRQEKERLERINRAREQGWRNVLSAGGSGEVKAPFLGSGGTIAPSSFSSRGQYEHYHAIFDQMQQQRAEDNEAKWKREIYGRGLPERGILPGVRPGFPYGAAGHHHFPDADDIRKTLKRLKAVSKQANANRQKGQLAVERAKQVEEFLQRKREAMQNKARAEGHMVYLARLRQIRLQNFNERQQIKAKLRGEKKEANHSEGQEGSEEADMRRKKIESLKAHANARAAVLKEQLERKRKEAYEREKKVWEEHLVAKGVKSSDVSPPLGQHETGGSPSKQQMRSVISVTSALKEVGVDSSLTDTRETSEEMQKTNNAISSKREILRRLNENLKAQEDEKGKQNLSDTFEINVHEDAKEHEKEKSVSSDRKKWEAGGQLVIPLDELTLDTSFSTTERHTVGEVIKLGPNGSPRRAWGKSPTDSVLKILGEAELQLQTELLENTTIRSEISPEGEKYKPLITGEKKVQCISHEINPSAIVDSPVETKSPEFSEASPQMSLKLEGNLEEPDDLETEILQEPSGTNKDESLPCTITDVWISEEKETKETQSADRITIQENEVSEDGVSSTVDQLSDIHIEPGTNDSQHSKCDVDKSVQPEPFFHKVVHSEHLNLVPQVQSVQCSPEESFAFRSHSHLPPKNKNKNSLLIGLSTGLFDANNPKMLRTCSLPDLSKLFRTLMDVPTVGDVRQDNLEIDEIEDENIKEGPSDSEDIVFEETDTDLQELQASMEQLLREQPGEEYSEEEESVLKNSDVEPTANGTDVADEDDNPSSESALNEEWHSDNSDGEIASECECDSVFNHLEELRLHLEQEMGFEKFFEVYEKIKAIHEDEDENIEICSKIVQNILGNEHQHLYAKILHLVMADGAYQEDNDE
To be noted: at 0.1 µM.

The target of assay [13] is T5, Serine/threonine-protein kinase Nek1 (Homo sapiens). To be noted: at 1 µM.
Assay [14] deals with T6, Serine/threonine-protein kinase Nek2 (Homo sapiens) (UniProt P51955).
T6 sequence (whole entry): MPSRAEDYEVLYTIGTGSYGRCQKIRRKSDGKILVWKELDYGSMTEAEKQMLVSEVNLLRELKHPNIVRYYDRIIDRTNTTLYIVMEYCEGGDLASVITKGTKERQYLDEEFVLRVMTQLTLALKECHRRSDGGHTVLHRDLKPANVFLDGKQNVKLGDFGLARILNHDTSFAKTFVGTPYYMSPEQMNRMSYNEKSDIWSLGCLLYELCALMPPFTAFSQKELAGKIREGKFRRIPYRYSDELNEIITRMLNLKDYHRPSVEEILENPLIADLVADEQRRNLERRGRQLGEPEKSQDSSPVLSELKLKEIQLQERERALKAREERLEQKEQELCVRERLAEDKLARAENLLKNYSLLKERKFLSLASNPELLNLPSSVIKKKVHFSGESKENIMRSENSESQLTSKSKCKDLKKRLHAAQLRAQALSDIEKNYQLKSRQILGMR
The settings on record: at 0.1 µM.

Assay [15] concerns the target T6, Serine/threonine-protein kinase Nek2 (Homo sapiens). To be noted: at 1 µM.
In assay [16] the target is Serine/threonine-protein kinase Nek6 (Homo sapiens) (UniProt Q9HC98). To be noted: at 0.1 µM.
Assay [17] has the same target. To be noted: at 1 µM.
The target in assay [18] is Serine/threonine-protein kinase Nek7 (Homo sapiens) (UniProt Q8TDX7). The settings on record: at 0.1 µM.
Assay [19] has the same target. The settings on record: at 1 µM.
For assay [20], the target named is T7, Serine/threonine-protein kinase Nek9 (Homo sapiens) (UniProt Q8TD19).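 Further: reported value is the mean percent inhibition of NEK9.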
T7 sequence (whole entry): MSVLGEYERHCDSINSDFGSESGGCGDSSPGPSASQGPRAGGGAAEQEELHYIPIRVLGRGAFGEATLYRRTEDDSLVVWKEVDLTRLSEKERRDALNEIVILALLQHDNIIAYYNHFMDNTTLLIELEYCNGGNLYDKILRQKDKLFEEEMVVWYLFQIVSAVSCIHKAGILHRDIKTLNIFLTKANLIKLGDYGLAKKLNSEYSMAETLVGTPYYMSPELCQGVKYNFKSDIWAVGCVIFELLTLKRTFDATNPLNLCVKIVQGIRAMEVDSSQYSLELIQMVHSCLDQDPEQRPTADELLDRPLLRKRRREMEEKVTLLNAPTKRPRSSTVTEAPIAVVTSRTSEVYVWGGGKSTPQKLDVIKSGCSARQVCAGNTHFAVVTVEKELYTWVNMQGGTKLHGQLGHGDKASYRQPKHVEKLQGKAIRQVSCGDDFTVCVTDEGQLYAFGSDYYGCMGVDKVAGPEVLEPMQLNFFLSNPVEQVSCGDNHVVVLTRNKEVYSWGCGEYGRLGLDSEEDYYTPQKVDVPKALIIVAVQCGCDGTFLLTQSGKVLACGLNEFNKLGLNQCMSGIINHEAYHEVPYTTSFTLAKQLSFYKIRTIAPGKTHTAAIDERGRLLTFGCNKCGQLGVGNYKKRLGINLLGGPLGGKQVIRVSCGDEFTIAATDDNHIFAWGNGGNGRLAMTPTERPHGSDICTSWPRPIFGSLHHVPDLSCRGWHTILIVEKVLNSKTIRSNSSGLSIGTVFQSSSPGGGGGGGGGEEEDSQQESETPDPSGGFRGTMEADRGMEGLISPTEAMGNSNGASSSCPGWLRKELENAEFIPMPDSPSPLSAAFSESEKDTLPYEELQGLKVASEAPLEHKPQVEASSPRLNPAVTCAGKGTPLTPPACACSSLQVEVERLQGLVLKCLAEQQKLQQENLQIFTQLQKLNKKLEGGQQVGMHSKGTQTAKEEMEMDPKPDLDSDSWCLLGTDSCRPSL
The settings on record: at 0.1 µM.

Chain of Serine/threonine-protein kinase Nek7 (Homo sapiens) (Q8TDX7 whole entry, looked up): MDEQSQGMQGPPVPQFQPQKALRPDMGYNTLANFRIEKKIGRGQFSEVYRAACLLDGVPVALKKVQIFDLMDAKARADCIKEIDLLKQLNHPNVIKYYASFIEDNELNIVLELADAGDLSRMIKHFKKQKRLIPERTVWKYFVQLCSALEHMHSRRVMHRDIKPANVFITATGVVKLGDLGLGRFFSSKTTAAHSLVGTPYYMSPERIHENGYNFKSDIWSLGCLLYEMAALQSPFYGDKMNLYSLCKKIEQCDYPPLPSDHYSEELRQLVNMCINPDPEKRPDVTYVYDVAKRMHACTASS
Chain of Serine/threonine-protein kinase Nek6 (Homo sapiens) (Q9HC98 whole entry): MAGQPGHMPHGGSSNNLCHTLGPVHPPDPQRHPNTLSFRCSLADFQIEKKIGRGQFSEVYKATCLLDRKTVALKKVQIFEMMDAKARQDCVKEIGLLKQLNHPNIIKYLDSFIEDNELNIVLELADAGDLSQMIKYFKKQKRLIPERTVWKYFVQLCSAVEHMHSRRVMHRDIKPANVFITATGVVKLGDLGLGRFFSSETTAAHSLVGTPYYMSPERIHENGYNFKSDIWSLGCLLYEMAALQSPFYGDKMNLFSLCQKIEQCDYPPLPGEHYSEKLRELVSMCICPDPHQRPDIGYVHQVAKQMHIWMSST
Chain of Casein kinase II subunit alpha (Homo sapiens) (P68400 whole entry, looked up): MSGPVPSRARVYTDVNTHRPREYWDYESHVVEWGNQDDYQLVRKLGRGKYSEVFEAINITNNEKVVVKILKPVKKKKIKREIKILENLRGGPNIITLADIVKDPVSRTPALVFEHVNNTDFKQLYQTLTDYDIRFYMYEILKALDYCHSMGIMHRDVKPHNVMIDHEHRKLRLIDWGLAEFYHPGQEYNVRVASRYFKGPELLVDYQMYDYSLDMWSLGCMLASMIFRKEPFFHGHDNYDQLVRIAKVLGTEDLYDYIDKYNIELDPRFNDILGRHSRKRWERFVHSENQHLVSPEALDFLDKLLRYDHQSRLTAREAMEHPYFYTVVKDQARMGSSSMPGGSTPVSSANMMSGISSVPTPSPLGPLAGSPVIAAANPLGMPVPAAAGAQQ
Chain of Sphingosine kinase 1 (Homo sapiens) (Q9NYA1 whole entry): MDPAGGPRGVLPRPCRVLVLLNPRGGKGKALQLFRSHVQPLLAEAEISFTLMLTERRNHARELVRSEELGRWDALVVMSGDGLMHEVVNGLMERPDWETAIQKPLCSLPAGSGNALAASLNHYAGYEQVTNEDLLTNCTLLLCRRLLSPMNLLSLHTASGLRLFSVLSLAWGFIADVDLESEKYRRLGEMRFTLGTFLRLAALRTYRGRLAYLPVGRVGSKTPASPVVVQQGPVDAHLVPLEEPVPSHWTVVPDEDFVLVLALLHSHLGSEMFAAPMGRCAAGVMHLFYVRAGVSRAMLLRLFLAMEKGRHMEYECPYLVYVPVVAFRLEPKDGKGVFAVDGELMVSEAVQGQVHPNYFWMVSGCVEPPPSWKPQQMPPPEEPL

As to `NS(=O)(=O)c1ccc(-c2ccc3c(NC(=O)C4CC4)n[nH]c3c2)cc1`, the inhibition in assay [1] was -1.21%; in [2], 0.08%; in assay [3] it was -0.22%; in assay [4], 1.12%; in [5], 1.51%; in assay [6] it was 2.81%. Besides, the inhibition was 3% in [7]; 3.94% in assay [8]; 3.28% in assay [9]; -0.78% in assay [10]; 3.02% in assay [11]; 1.11% in [12]. Moreover, the inhibition in [13] was found to be 1.6%; in [14], 3.54%; in [15], 2.84%; in assay [16], 1.03%; in assay [17] it was 0.35%; in assay [18], 2.6%. Also, the inhibition in assay [19] worked out at 1.74%; in assay [20], 5.05%.
